For 114 compounds, z-score results are on record in PubChem BioAssay AID488969 (Vanderbilt High Throughput Screening Facility, 2010).

Whole data set: some 110,000 compounds, median “z-score” near -0.1, cut for the highest 2% near 2. This is one part of a sample in which the highest values are shown more often than they occur. The source made the active and inactive calls.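 How the source made its calls: active means z-score in the third read window above 3 or below -3; inactive means the rest.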

The target in the assay is Metabotropic glutamate receptor 8 (Rattus norvegicus) (UniProt P70579). Briefly: rat mGluR8 modulators via GIRK flux, primary screen, cell-based, thallium flux, HTS (AID 488969). The note with it: HEK293 rat mGluR8, GIRK (G protein-gated inwardly rectifying potassium channel) thallium flux, FluoZin2; at 10 µM; stronger effect = higher value; submaximal glutamate (EC20) added with thallium.
Sequence of Metabotropic glutamate receptor 8 (Rattus norvegicus) (P70579 whole entry, looked up): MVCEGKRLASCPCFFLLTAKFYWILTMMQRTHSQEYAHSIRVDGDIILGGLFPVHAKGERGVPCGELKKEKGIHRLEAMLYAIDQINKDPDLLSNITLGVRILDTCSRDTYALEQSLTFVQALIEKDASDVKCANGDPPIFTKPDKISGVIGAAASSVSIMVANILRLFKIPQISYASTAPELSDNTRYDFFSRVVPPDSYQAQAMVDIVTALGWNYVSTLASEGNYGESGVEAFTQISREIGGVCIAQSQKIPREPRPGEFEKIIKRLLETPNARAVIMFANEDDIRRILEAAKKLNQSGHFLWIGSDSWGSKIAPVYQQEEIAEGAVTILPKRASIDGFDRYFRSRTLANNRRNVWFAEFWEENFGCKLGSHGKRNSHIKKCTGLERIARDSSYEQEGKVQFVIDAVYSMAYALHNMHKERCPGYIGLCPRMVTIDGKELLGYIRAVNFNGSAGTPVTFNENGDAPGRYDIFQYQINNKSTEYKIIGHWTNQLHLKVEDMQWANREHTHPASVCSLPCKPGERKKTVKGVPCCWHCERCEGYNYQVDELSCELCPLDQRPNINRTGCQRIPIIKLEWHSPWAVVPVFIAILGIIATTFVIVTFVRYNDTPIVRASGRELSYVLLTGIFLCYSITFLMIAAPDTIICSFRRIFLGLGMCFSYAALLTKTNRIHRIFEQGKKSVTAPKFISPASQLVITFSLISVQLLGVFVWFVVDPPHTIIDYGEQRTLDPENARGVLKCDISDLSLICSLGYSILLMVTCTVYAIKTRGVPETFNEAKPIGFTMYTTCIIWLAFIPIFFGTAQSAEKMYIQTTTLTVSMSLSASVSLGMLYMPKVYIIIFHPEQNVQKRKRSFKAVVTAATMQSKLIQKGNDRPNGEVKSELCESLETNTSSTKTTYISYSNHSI
The compound `Cc1cccc2cc(C(c3nnnn3C(C)(C)C)N3CCN(C(=O)c4ccco4)CC3)c(=O)[nH]c12` (centres undefined) displayed a z-score of 0.516.
The value for `CC(C)CCn1c(Cl)nc2c1c(=O)n(C)c(=O)n2C` was 2.04.
The value for `O=C(O)CCCSCC(=O)Nc1ccccc1` was 0.633.
`CS(=O)(=O)N(CC(=O)NCCSc1ccccc1)c1ccc2c(c1)OCO2` displayed a z-score of 1.46.
Then `O=C(Nc1ccc(CN2CCOCC2)cc1)c1cc2ccccn2n1`, with 4.59 (active); and `Cn1c(CNC(=O)c2ccc(Cl)cc2)nnc1SCC(=O)Nc1sc2c(c1C#N)CCCC2`, with 0.356; and `Cc1nn(-c2cc(C)c3ccccc3n2)c2c1CCC2`, with 0.557.
Then `COc1ccc(NC(=O)CSc2ccc(-c3ccccn3)nn2)cc1OC`, with -0.397.
The value for `C/C(CC1CC2=C(CC1(C)C)C(C)(C)CCC2)=N\NC(N)=S` (centres undefined) was 0.599; that for `CC12CC3CC(C)(C1)CC(C(=O)NC(=S)N1CCOCC1)(C3)C2` was 3.1 (active).
For `CCOC(=O)c1c(NC(=O)C2=C(C)NC(=S)NC2c2ccc(F)cc2F)sc(C)c1C` (centres undefined), the z-score is 0.556.
The value for `Cc1ccc(-c2nc3ccccc3o2)cc1NC(=S)NC(=O)c1cccs1` was 1.65.
The compound `CCCN1CNC(=S)N(c2ccc(C(=O)OCC)cc2)C1` gave a z-score of -2.04.
For `Cc1oc(-c2cccc(Cl)c2)nc1CN1CCC(C(=O)NCc2ccco2)CC1`, the z-score was -4.86 (active).
Then `Cc1sc2nc(CN3CCCC3)nc(N3CCC(C(N)=O)CC3)c2c1C`, with -0.212; and `Cc1ccc(/C=N/NC(=S)NC(C)C)o1`, with -0.11.
Then `Cc1ccc(N(CC(=O)N2CCOCC2)S(=O)(=O)c2ccccc2)cc1`, with 0.464; and `Cc1cc(/C=N/NC(N)=O)c(C)c(CO)c1`, with -0.0977.
Then `COc1ccc(N2CCN(C(=O)CSc3nnc4n3C(C)(C)Cc3ccccc3-4)CC2)cc1`, with -0.642; and `COC(=O)CCSc1cc(NCCOC(C)=O)c([N+](=O)[O-])c2nonc12`, with -0.0935.
As for `CCCc1cc(=O)n2[nH]c(-c3ccc(Br)cc3)cc2n1`, the z-score was 3.04 (active).
Then `COc1ccc(NC(=O)C(Sc2ccccc2)c2ccccc2)c(OC)c1` (centres undefined), with 2.25; and `O=C(OCc1nc2ccc(Cl)cc2n1CCO)c1ccc(O)cc1`, with -0.133; and `Fc1cc(Br)ccc1NC(=S)Nc1ccccc1`, with 0.843.
Then `COc1cc(CNCCc2c[nH]c3ccccc23)ccc1OCc1ccccc1F`, with 0.911.
For `Cc1ccc(Cn2c(SCC(C)C)nc3c2c(=O)n(C)c(=O)n3C)cc1`, the z-score was -0.493.
Then `COc1ccc(N2CCSC2C(=O)NN)cc1` (centres undefined), with 2.09; and `Cn1c(=O)c(C(=S)NC(=O)C2CC2)c(N)n(Cc2ccccc2)c1=O`, with 0.362; and `OC1CCCN(c2c3c(nc4cc(-c5cccc(Cl)c5)nn24)CCC3)C1` (centres undefined), with -0.591.
In turn, `CC(C)=C1C2CCC1C1C(=O)N(NC(=O)COc3ccc(Cl)c(C)c3)C(=O)C21` (centres undefined) gave a z-score of -0.481.
The value for `CC(=O)Nc1cccc(C(=O)/C=C/c2ccc(/C=C/C(=O)c3cccc(NC(C)=O)c3)cc2)c1` was 0.033.
For the compound `CCCCn1nc2cc(C(=O)NCCc3ccc(C)cc3)ccc2c1OCC`, the z-score was -0.356.
The value for `O=C1CCSc2ccc(Cl)cc2N1Cc1ccccc1` was -0.321; that for `NC(=O)c1ccc(NC(=O)COC(=O)CC(NC(=O)c2ccccc2Cl)c2ccccc2)cc1` (centres undefined) was 1.26.
For the compound `Cn1c(N2CCC(C(N)=O)CC2)nc2c1c(=O)n(Cc1ccc(Cl)cc1)c(=O)n2C`, the z-score is -0.154.
Then `CCC(CC)c1nnc(NC(=O)Oc2ccccc2)s1`, with -0.366.
The value for `COc1ccc(C)cc1S(=O)(=O)Nc1ccccc1C` was -0.428.
Then `COc1cccc(CNC(=O)C2(C)Oc3ccccc3NC2=O)c1` (centres undefined), with -0.3; and `S=C1CCSc2ccc(Cl)cc2N1`, with 9.14 (active).
`COc1ccc(N2CCN(C(=O)CN(c3ccccc3)S(=O)(=O)c3ccc(OC)cc3)CC2)cc1` showed a z-score of -0.0102.
As for `CCOC(=O)c1ccc(NC(=S)NCCC2=CCCCC2)cc1`, the z-score was -0.19.
The value for `Cc1cccc(OCCNc2cc(N3CCN(CCO)CC3)ccc2[N+](=O)[O-])c1` was -0.0985.
The value for `O=C(O)c1ccc(F)c(S(=O)(=O)Nc2ccccc2Cl)c1` was -0.11; that for `COc1ccc2nc(C(F)(F)C(F)(F)F)c(C#N)c(N)c2c1` was -0.334.
Then `O=C(CC(=O)c1ccccc1O)c1cccc(F)c1`, with 3.63 (active).
As to `C=C(C)CNC(=S)N/N=C/c1ccc(N2CCOCC2)cc1`, the z-score was 0.134.
Then `CC(C)CCNc1nc2c(cc1C#N)COC(C)(C)C2`, with -0.377; and `CCN(CC)C(=O)C(=O)N/N=C/c1cccs1`, with -0.0972.
The value for `O=C(Nc1ccccc1-c1nc2ccccc2s1)c1ccco1` was -0.0204.
Compound `Nc1nc2ccc(-c3nc4ccccc4o3)cc2s1` yielded a z-score of -0.112.
For the compound `Cc1ccc(CC(=O)N2CCN(c3cccc(C(F)(F)F)c3)CC2)cc1`, the z-score was 6.97 (active).
The value for `C=CCOC(=O)C1=C(C)NC(SCC)=C(C#N)C1c1ccc(Cl)cc1` (centres undefined) was 0.285; that for `Cc1cc(C)c2oc(-c3cccc(NC(=O)c4ccc(F)cc4)c3)nc2c1` was -0.0725; that for `COC(=O)C1=CN(C(C)C)C=C(C(=O)OC)C1c1cc2c(cc1Br)OCO2` was -0.0368.
Then `Cc1nc(/N=C(\N)NC(=O)N2c3ccccc3Sc3ccccc32)nc2ccccc12`, with -0.0514; and `CN1CCN(Cc2cccc(Oc3ccccc3)c2)CC1`, with 0.0807; and `Cc1c(-c2ccccc2)nc2ccccc2c1C(=O)OCC(=O)Nc1ncc(C(F)(F)F)cc1Cl`, with 0.00577.
Then `CSc1ccccc1C(=O)Nc1cccc(C)c1`, with -0.792.
Regarding `Cc1onc(-c2ccccc2)c1C(=O)NNC(=S)NC(=O)c1ccc(Cl)cc1Cl`, the z-score is 0.272.
Then `OCCCc1nc2n(n1)C(c1cccs1)C=C(c1ccccc1)N2` (centres undefined), with 2.68; and `COC(=O)CCc1c(C)c(C#N)c2nc3ccccc3n2c1N1CCCC1`, with -0.478; and `Cc1cccc(NC(=O)c2cc(NC(=O)c3ccccc3)ccc2N2CCCCC2)c1`, with -0.201.
Then `O=C(CSc1nccc2ccccc12)N1CCN(c2ccccn2)CC1`, with -1.6.
Then `COc1ccc(CCNC2=NCC(C)S2)cc1` (centres undefined), with 0.0523; and `CCC(C)NS(=O)(=O)c1ccc(NC(=O)c2ccc([N+](=O)[O-])cc2Cl)cc1` (centres undefined), with 0.0866.
Regarding `O=C1CC(c2ccccc2)Sc2ccccc2N1` (centres undefined), the z-score is -0.216.
Then `CCCCC(c1nnnn1C1CCCC1)N1CCN(C2CCCCC2)CC1` (centres undefined), with -0.391; and `Cc1ccc(C(=O)NNC(=S)NC(=O)c2ccc(Cl)cc2)cc1`, with 7.64 (active); and `COc1ccc(/C=C2/SC(=O)N(CC(O)Cn3c4ccccc4c4ccccc43)C2=O)cc1` (centres undefined), with -0.167.
Consider `N#Cc1c2n(c(=O)[nH]c1=O)CCCCC2`, for which the z-score was -0.0381.
The value for `O=C(NC1CCCCC1)C(c1ccccc1)N(Cc1ccc2c(c1)OCO2)C(=O)c1cnsn1` (centres undefined) was 2.16; that for `O=C(CN1CCN(c2ccccc2)CC1)Nc1ccc(-n2cnnn2)cc1` was 0.659.
Turning to `Cc1ccc(Cl)cc1NC(=O)CSC(N)=O`, the z-score is 0.476.
On to `COC(=O)c1cc(OC)c(OC)cc1NCC(=O)Nc1ccc(OC)c(OC)c1`, for which the z-score came to -0.419.
The value for `Cn1c(=O)c([N+](=O)[O-])c(NCc2ccccc2)c2ccccc21` was -0.608; that for `O=C(NC(=S)Nc1ccc(CN2CCOCC2)cc1)c1cccc([N+](=O)[O-])c1` was 2.19.
Then `CC(=O)NS(=O)(=O)c1ccc(NC(=O)COc2ccc(C(=O)c3ccccc3)cc2)cc1`, with 0.359.
The value for `CCC(CC)C(=O)Nc1cc(OC)c(OC)cc1C(=O)O` was -0.741.
Take `COc1ccc(C(=O)Nn2cnnc2)cc1`: the z-score was -0.00169.
The value for `Cc1cccc(-n2c(C)nc3sccc3c2=O)c1` was 1.99.
Then `COc1ccccc1Nc1nnc(C)c(=O)[nH]1`, with -0.361.
`CSc1ccn(CCC(=O)O)c(=O)n1` registered a z-score of -0.489.
Then `CCOC(=O)C1[C@H]2C(=O)N(C(C)c3ccc(OC)cc3)C[C@]23C=C[C@H]1O3` (some centres undefined), with 0.209.
Then `C=CCNCCCOc1ccc(C)cc1Br`, with 0.425; and `N=c1n(CCO)c2ccccc2n1CCOc1ccccc1`, with -0.208; and `COc1ccc(Nc2ncnc3c2cnn3Cc2ccccc2)cc1`, with -1.73.
In turn, `COc1ccc(NC(=O)c2cc(Cl)ccc2NC(=O)c2ccco2)c(OC)c1` came in with a z-score of 0.354.
The value for `Cc1ccc(-c2nnc(SCC(=O)Nc3ccc4c(c3)OCCO4)n2N)cc1` was 14.1 (active); that for `COCC(=O)Nc1ccc([N+](=O)[O-])cc1C` was 2.3; that for `Cc1ccc2c(Cl)cc(Cl)c(OCC(=O)NCc3ccco3)c2n1` was 3.48 (active).
Then `COc1ccccc1CC(=O)N1CCN(c2cccc(C(F)(F)F)c2)CC1`, with 0.359; and `COC(=O)c1[nH]c2ccc(F)cc2c1NC(=O)CCN1CCN(Cc2ccc3c(c2)OCO3)CC1`, with -0.752.
The value for `Cc1ccc(OCC(O)CN2C(=O)NC(C)(C)C2=O)cc1` (centres undefined) was -0.38; that for `COC(=O)c1sc(NC(=O)COc2cccc(C)c2)nc1C` was -0.0129; that for `O=C(CSCc1ccccc1Br)N/N=C/c1ccc2c(c1)OCO2` was -0.0558.
For `CCOC(=O)c1ccc(NC(=O)COC(=O)Cc2csc(-c3ccccc3)n2)cc1`, the z-score was -0.252.
Then `Cc1cc(/C=C2/NC(=O)NC2=O)c(C)n1-c1ccccn1`, with -0.389; and `Cc1ccc(/C=N/NC(=S)N2CCOCC2)cc1`, with 4.72 (active).
The value for `COC(=O)c1ccc(/C=N/N2CCN(Cc3ccc(C)cc3C)CC2)cc1` was 2.42; that for `CCOC(=O)c1cnc(SCC(=O)Nc2nnc(CC)s2)nc1N` was 0.763.
The value for `CC(=O)Cc1nsc(NC(=O)c2cn(-c3ccccc3)nc2-c2ccc(Br)cc2)n1` was 0.229.
As to `Cn1nnnc1SCc1nnc(-c2ccccc2Br)o1`, the z-score was 0.436.
Then `CCOC(=O)c1ccc(NC(=O)Cn2nnc(-c3ccccc3F)n2)cc1`, with -0.121; and `Cc1ccc(OCC(=O)Nc2ccc(S(=O)(=O)Nc3onc(C)c3C)cc2)cc1`, with 0.0571; and `OC(COCc1ccc2c(c1)OCO2)CN1CCN(Cc2ccccc2)CC1` (centres undefined), with -0.00855.
The value for `Cc1cc(C)nc(Sc2ncnc3sc4c(c23)CCC4)n1` was 5.12 (active).
Then `N#Cc1c[nH]n2c(=O)c3c(nc12)CCCC3`, with -0.482; and `C=CCn1c(-c2csc(-c3ccccc3)n2)n[nH]c1=S`, with 0.103.
The compound `CCOC(=O)c1c(C)oc2ccc(O)c(CN(C)C)c12` came in with a z-score of 0.911.
Take `O=C(NNC(=O)c1sccc1-n1cccc1)c1cccc(Cl)c1`: the z-score was 4.1 (active).
As for `CCCC(=O)C1=C(O)C(C(=O)OC)C(C)(C)CC1=NC(C)(C)C` (centres undefined), the z-score was -0.418.
Then `CC(=O)N1N=C(c2ccc(C)cc2)OC1c1ccc(C(C)C)cc1` (centres undefined), with -0.402.
Then `O=C(Nc1ccc(Br)cc1)c1ccc(N2C(=O)C3CC=CCC3C2=O)cc1` (centres undefined), with 0.106; and `COC(=O)c1ccccc1NC(=S)NC(=O)c1ccc2ccccc2c1`, with 0.231.
